Measured values from PubChem BioAssay (NCATS).
Where “and” joins values, the source holds several entries; their conditions need not be identical. Equal values may be shown once. Results filed as inconclusive are left out. Calls of active or inactive are those of the source. Calls follow the shape of the dose curve; as a rule, active = well fitted curve in the direction sought with a large enough effect; inconclusive = small, poorly fitted or top-dose-only effect, or another doubt; inactive = no such curve, though single readings can be large; an effect the other way counts as inactive or inconclusive.

Legend:
CRL-7250 = normal cell line; experiment: Cytotoxic Profiling of Annotated Libraries Using Quantitative High-Throughput Screening (AID 1296008); conditions: Five cell lines viability, CellTiter-Glo ATP luminescence, 48-72 h; max response: hits give low values; also: nearly all actives have a fitted effect of over 60% in size
Summary of the method: (§1)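 Cells exposed to compounds for 48 or 72 hr at 37 degrees Celsius. Viability read as ATP-coupled luminescence with CellTiter-Glo after 10 min at room temperature.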

HEK293 = experiment: as above; conditions: Five cell lines viability, CellTiter-Glo ATP luminescence, 48-72 h; max response: hits give low values
Summary of the method: as §1

HaCat [1] = experiment: as above; conditions: Five cell lines viability, CellTiter-Glo ATP luminescence, 48-72 h; max response: hits give low values
Summary of the method: as §1

KB-3-1 = experiment: as above; conditions: Five cell lines viability, CellTiter-Glo ATP luminescence, 48-72 h; max response: hits give low values
Summary of the method: as §1

NIH3T3 [2] = experiment: as above; conditions: Five cell lines viability, CellTiter-Glo ATP luminescence, 48-72 h; max response: hits give low values
Summary of the method: as §1

MCC-13 = experiment: qHTS assay to identify novel small-molecules to repurpose for Merkel cell carcinoma treatment (AID 1296009); conditions: MCC and control cell lines, CellTiter-Glo viability, 72 h; series mostly up to 46 µM; also: nearly all actives have a fitted effect of over 60% in size
Summary of the method: (§2)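 CellTiter-Glo luminescence after 72 hr compound exposure at 37 degree celsius gave cell viability. Libraries NPC and MIPE were run as 8- and 11-point dose responses; RLUs normalized to DMSO (negative) and no-cell (cytotoxicity) controls.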

MCC-26 = experiment: as above; conditions: MCC and control cell lines, CellTiter-Glo viability, 72 h; series mostly up to 46 µM
Summary of the method: as §2

MKL-1 = experiment: as above; conditions: MCC and control cell lines, CellTiter-Glo viability, 72 h; series mostly up to 46 µM
Summary of the method: as §2

UISO = experiment: as above; conditions: MCC and control cell lines, CellTiter-Glo viability, 72 h; series mostly up to 46 µM
Summary of the method: as §2

C33A = experiment: Primary qHTS to identify gynecologic anti-cancer compounds using libraries of approved drugs and bioactive compounds (AID 1345084); conditions: Gynecologic cancer cell panel viability, ATPlite luminescence, 48 h; series mostly up to 57.5 µM; also: nearly all actives have a fitted effect of over 55% in size
Summary of the method: (§3)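 Cells, 1,000 per well, were allowed to settle for 16 h at 37 C before compound addition. Five concentrations were tested for 48 h, and viability was read by ATPlite luminescence after 15 min at room temperature.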

CAOV3 = experiment: as above; conditions: Gynecologic cancer cell panel viability, ATPlite luminescence, 48 h; series mostly up to 57.5 µM
Summary of the method: as §3

CASKI = experiment: as above; conditions: Gynecologic cancer cell panel viability, ATPlite luminescence, 48 h; series mostly up to 57.5 µM
Summary of the method: as §3

Es-2 = experiment: as above; conditions: Gynecologic cancer cell panel viability, ATPlite luminescence, 48 h; series mostly up to 57.5 µM
Summary of the method: as §3

HeLa = experiment: as above; conditions: Gynecologic cancer cell panel viability, ATPlite luminescence, 48 h; series mostly up to 57.5 µM
Summary of the method: as §3

Hek293T [3] = experiment: as above; conditions: Gynecologic cancer cell panel viability, ATPlite luminescence, 48 h, control line for the selectivity index; series mostly up to 57.5 µM
Summary of the method: as §3

HEK293T [4] = experiment: qHTS assay to identify novel small-molecules to repurpose for Merkel cell carcinoma treatment (AID 1296009); conditions: MCC and control cell lines, CellTiter-Glo viability, 72 h; at 44.8 µM (top of the series) unless noted; also: nearly all actives have a fitted effect of over 60% in size
Summary of the method: as §2

MKL-2 = experiment: as above; conditions: MCC and control cell lines, CellTiter-Glo viability, 72 h; series mostly up to 46 µM
Summary of the method: as §2

WaGa = experiment: as above; conditions: MCC and control cell lines, CellTiter-Glo viability, 72 h; series mostly up to 46 µM
Summary of the method: as §2

HACAT [5] = experiment: as above; conditions: MCC and control cell lines, CellTiter-Glo viability, 72 h; series mostly up to 44.8 µM
Summary of the method: as §2

NIH3T3 [6] = experiment: as above; conditions: MCC and control cell lines, CellTiter-Glo viability, 72 h; at 44.8 µM (top of the series) unless noted
Summary of the method: as §2
% is scaled to controls: 0 for no effect and ±100 for the full control effect; potency is read from the fitted curve at half-maximal effect.

C=CCn1c(=O)c2cnc(Nc3ccc(N4CCN(C)CC4)cc3)nc2n1-c1cccc(C(C)(C)O)n1
active: Potency (HEK293) 235 nM and 920 nM | Potency (HaCat [1]) 332 nM and 1.64 µM | Potency (KB-3-1) 264 nM | Potency (NIH3T3 [2]) 469 nM and 1.16 µM | Potency (MCC-13) 6.62 µM | Potency (MCC-26) 4.69 µM | Potency (MKL-1) 0.662 µM | Potency (UISO) 3.72 µM | Potency (C33A) 1.41 µM | Potency (CAOV3) 3.55 µM | Potency (CASKI) 3.16 µM | Potency (Es-2) 1.26 µM | Potency (HeLa) 0.708 µM | Potency (Hek293T [3]) 0.631 µM
inactive: max response (CRL-7250) -7.63%

O=C(C=Cc1c(C(=O)O)[nH]c2cc(Cl)cc(Cl)c12)Nc1ccccc1
inactive: outcome (CRL-7250) | outcome (HEK293) | max response (HaCat [1]) -0.315% | max response (KB-3-1) 3.7% | max response (NIH3T3 [2]) 1.73% | outcome (HEK293T [4]) | Potency (MCC-13) | Potency (MCC-26) | Potency (MKL-1) | Potency (MKL-2) | Potency (UISO) | Potency (WaGa)

CC[C@@H]1C(=O)N(C)c2cnc(Nc3ccc(C(=O)NC4CCC(N5CCN(CC6CC6)CC5)CC4)cc3OC)nc2N1C(C)C (stereo not given in full)
active: Potency (CRL-7250) 332 nM and 14.6 µM | Potency (HEK293) 26.4 nM and 20.6 nM and 13 nM | Potency (HaCat [1]) 0.059 µM | Potency (KB-3-1) 11.8 nM and 4.6 nM | Potency (NIH3T3 [2]) 2.64 µM and 1.46 µM and 1.3 µM | Potency (MCC-13) 0.469 µM | Potency (MKL-1) 0.0743 µM | Potency (MKL-2) 4.18 µM | Potency (CASKI) 17.8 µM | Potency (Es-2) 3.98 µM

Cn1c(=O)n(-c2ccc(C(C)(C)C#N)cc2)c2c3cc(-c4cnc5ccccc5c4)ccc3ncc21
inactive: outcome (HaCat [1]) | Potency (HACAT [5]) | Potency (MKL-1) | Potency (MKL-2) | Potency (WaGa) | Potency (HeLa)
active: Potency (CRL-7250) 259 nM and 235 nM | Potency (HEK293) 326 nM and 26.4 nM | Potency (KB-3-1) 731 nM and 16.6 nM | Potency (NIH3T3 [2]) 580 nM and 46.9 nM | Potency (CAOV3) 0.562 µM | Potency (Hek293T [3]) 0.794 µM

NC1(Cc2ccc(Cl)cc2)CCN(c2ncnc3[nH]ccc23)CC1
active: Potency (CRL-7250) 13.2 µM | Potency (HEK293) 1.66 µM and 6.51 µM | Potency (C33A) 10 µM | Potency (Hek293T [3]) 10 µM
inactive: max response (HaCat [1]) -10.8% | max response (KB-3-1) -6.56% | max response (NIH3T3 [2]) 0.262% | Potency (MCC-13) | Potency (MCC-26) | Potency (MKL-2) | Potency (CAOV3) | Potency (CASKI) | Potency (Es-2) | Potency (HeLa)

O=C(Nc1cn[nH]c1-c1nc2ccc(CN3CCOCC3)cc2[nH]1)NC1CC1
active: Potency (CRL-7250) 1.3 µM | Potency (HEK293) 10.5 µM and 3.66 µM | Potency (HaCat [1]) 2.64 µM and 231 nM | Potency (KB-3-1) 5.9 µM and 4.11 µM | Potency (NIH3T3 [2]) 1.48 µM and 1.84 µM | Potency (MCC-13) 0.935 µM | Potency (MCC-26) 1.87 µM | Potency (MKL-2) 26.4 µM | Potency (UISO) 8.33 µM | Potency (C33A) 14.1 µM | Potency (CASKI) 2 µM | Potency (Es-2) 14.1 µM | Potency (Hek293T [3]) 7.94 µM

C[C@H]1C[C@@H]2[C@@H]([C@@H](O)C[C@@]3(C)[C@H]2CC[C@]3(O)C(=O)CO)[C@@]2(C)C=CC(=O)C=C12
inactive: max response (CRL-7250) -0.811% | max response (HEK293) -9.41% | max response (HaCat [1]) -11.8% | max response (KB-3-1) -1.28% and 2.95% | outcome (NIH3T3 [2]) | Potency (MCC-13) | Potency (MCC-26) | Potency (MKL-1) | Potency (MKL-2) | outcome (NIH3T3 [6]) | Potency (UISO) | Potency (WaGa)

O=C(NCCS(=O)(=O)c1ccc(C(F)(F)F)cn1)c1ccc(Cl)cc1
inactive: max response (CRL-7250) 2.65% | max response (HEK293) -5.18% | outcome (HaCat [1]) | outcome (KB-3-1) | max response (NIH3T3 [2]) 1.91% | Potency (HACAT [5]) | Potency (MCC-13) | Potency (MKL-1) | Potency (MKL-2) | Potency (UISO) | Potency (WaGa)

O=C(NCCCNc1nc(Nc2cccc(NC(=O)N3CCCC3)c2)ncc1I)c1cccs1
inactive: Potency (MKL-2)
active: Potency (CRL-7250) 5.9 µM | Potency (HEK293) 20.9 µM | Potency (HaCat [1]) 18.7 µM | Potency (KB-3-1) 13200 nM | Potency (NIH3T3 [2]) 2.09 µM | Potency (MCC-13) 9.35 µM | Potency (UISO) 16.6 µM | Potency (WaGa) 9.35 µM

Cc1c(CN2CCN(S(C)(=O)=O)CC2)sc2c(N3CCOCC3)nc(-c3cnc(N)nc3)nc12
active: Potency (CRL-7250) 166 nM and 259 nM | Potency (HEK293) 59 nM and 326 nM | Potency (HaCat [1]) 0.0418 µM | Potency (KB-3-1) 83.3 nM | Potency (NIH3T3 [2]) 148 nM and 517 nM | Potency (MCC-26) 0.833 µM | Potency (MKL-2) 0.118 µM | Potency (UISO) 0.264 µM | Potency (C33A) 1.58 µM | Potency (CASKI) 0.708 µM | Potency (HeLa) 2 µM | Potency (Hek293T [3]) 0.501 µM

COc1cc2c(Oc3ccc(-c4cnc(Nc5ccc(F)cc5)n(C)c4=O)cc3F)ccnc2cc1OCCCN1CCOCC1
inactive: Potency (C33A) | Potency (CASKI) | Potency (Hek293T [3])
active: Potency (CRL-7250) 13.2 µM | Potency (HEK293) 4.69 µM | Potency (HaCat [1]) 23.5 µM | Potency (KB-3-1) 9350 nM | Potency (NIH3T3 [2]) 526 nM and 5.8 µM | Potency (UISO) 11.8 µM

COC(=O)Nc1ccc(-c2nc(N3CCOCC3)c3cnn(C4CCN(Cc5cccnc5)CC4)c3n2)cc1
active: Potency (CRL-7250) 118 nM and 1.3 µM | Potency (HEK293) 66.2 nM and 1.46 µM | Potency (HaCat [1]) 13.2 µM | Potency (KB-3-1) 132 nM and 1.64 µM | Potency (NIH3T3 [2]) 83.3 nM and 920 nM | Potency (MCC-13) 14.8 µM | Potency (UISO) 1.87 µM | Potency (CAOV3) 8.91 µM | Potency (Es-2) 4.47 µM | Potency (HeLa) 25.1 µM | Potency (Hek293T [3]) 2.24 µM
